Sampled rows, rich in hits. Any-hit rate of the full collection: about 3%.
p53null 32C tox: selectivity test: cytotoxicity in p53 null cells, permissive temperature; H1299-neo p53 null cells, ATP luminescence, 24 h, 32C; Potency, µM (series often up to 46.1 µM), most hits filed as cytotoxic; AID 903; 0.62% of 55,000 active; note: nearly all actives have a fitted effect of over 55% in size
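Overnight 37C seeding (600 cells/well) of H1299-neo preceded a 24 hr, 32C exposure to compounds up to 46 uM. ATP levels, read by luminescence after 20 min at RT, indicated surviving cells.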
GALC G270D up: raises human GALC G270D mutant activity in cells | P54803 | 145M-Twi-hGALC-G270D cells (Twitcher mouse brain line with human GALC G270D), HMU-beta-Gal fluorescence, 48 h | Potency, µM (highest dose often 57.5 µM), actives largely listed as activators | 0.1% of 45,000 active; note: nearly all actives have a fitted effect of over 65% in size
Target sequence (P54803 whole entry G286D): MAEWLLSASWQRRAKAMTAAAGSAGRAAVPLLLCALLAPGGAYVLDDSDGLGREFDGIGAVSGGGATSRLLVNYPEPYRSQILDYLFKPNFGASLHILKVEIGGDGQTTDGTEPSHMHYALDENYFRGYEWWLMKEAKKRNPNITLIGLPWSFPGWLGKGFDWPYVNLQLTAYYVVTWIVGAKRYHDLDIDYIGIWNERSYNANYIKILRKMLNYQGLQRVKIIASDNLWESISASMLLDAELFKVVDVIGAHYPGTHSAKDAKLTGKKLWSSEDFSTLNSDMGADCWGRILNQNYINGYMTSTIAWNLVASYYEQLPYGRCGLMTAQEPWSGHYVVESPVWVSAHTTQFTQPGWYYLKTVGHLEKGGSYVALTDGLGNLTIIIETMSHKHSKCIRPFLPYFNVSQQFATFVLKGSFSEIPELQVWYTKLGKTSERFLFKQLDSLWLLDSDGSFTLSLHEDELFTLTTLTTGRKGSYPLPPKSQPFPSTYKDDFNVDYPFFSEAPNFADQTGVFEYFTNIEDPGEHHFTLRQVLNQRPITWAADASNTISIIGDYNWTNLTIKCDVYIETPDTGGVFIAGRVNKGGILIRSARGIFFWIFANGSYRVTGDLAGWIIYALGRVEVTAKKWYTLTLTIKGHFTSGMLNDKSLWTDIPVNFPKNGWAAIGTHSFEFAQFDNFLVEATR
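Fluorogenic HMU-b-Gal hydrolysis (0.1 mM final, pH 5.2 citrate-phosphate with 1 mg/mL sodium taurocholate; carbonate stop buffer) measures mutant GALC activity after compound treatment of live 145M-Twi Twitcher brain cells stably carrying human GALC-G270D, with wild-type GALC line alongside; activation sought.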
S16 F2sN tox: S16 Schwann cell cytotoxicity. S16 Pmp22-F2sN Schwann cells viability, CellTiter-Glo, 24 h. Potency, µM (titrated, usually from 57.5 µM), hits mostly cytotoxic. 0.48% of 43,000 active. AID 1508642; note: nearly all actives have a fitted effect of over 65% in size
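S16 Schwann cells carrying the Pmp22-F2sN reporter, seeded in 1536-well format, were exposed to library compounds for 24 h at 37C. Viability was read as CellTiter-Glo luminescence after 15 min at room temperature.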
p53null 39C tox: kills p53 null cells at the nonpermissive temperature. 0.97% of 55,000 active. H1299 p53-null (neo) cells, 39C, ATPlite viability, 24 h. Potency, µM (doses to about 46.1 µM), hits mostly cytotoxic; note: nearly all actives have a fitted effect of over 50% in size
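Concentration-response (up to 46 uM) was run for 24 h at the nonpermissive 39C on H1299-p53A138V or H1299-neo cells. ATP content was measured with ATPlite luminescence. AC50 values were Hill-modeled after normalizing between DMSO and 100 uM tamoxifen killing.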
PMP22 txn prim: modulates PMP22 transcription in S16 Schwann cells; S16 Pmp22-F2sN Schwann cells (luciferase reporters placed in the Pmp22 gene), FLuc/NLuc coincidence luminescence, 24 h; 2% of 43,000 active; AID 1508649; Potency, µM (top dose mostly 57.5 µM), most hits filed as inhibitors; active = clear falling dose curves in both reporters; inconclusive = both reporters move, but less clearly or upward; inactive = either reporter flat; the % is the NLuc reporter signal
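Schwann cells carrying the coincidence reporter were exposed to library compounds for 24 h at 37C, then lysed and read for FLuc and, after quenching, NLuc luminescence on a CCD imager.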
pS6 MEF inh: mTORC1 pathway inhibition measured by phospho-rpS6; Tsc2-/- p53-/- MEF, phospho-rpS6 immunofluorescence/PI, 24 h; Potency, µM (highest dose often 38.3 µM), usual class: inhibitors; 0.78% of 44,000 active; AID 493208; note: nearly all actives have a fitted effect of over 50% in size
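Plate MEFs (Tsc2-/-, p53-/-, empty vector) in DMEM/10% FBS; after 24 h add compound, incubate 24 h at 37 degree Celsius; fix in PFA/TX-100, block, stain phospho-rpS6 and 10 uM PI; scan at 488 nm; report % positive cells.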
Of the large screens only hits and unclear results are named; the others gave an inactive call. Unless noted, calls come from the whole dose curve; as a rule, active = well fitted curve in the direction sought with a large enough effect; inconclusive = small, poorly fitted or top-dose-only effect, or another doubt; inactive = no such curve, though single readings can be large; an effect the other way counts as inactive or inconclusive.

Cc1ccc2[nH]cc(C(c3ccccc3)c3ccc(Cl)s3)c2c1 (stereo not drawn)	p53null 32C tox 20µM, S16 F2sN tox inconclusive, p53null 39C tox 25µM, pS6 MEF inh inconclusive
Cc1cc(-c2ccc(C)c(S(=O)(=O)Nc3ccccc3C(F)(F)F)c2)on1	p53null 32C tox inconclusive, p53null 39C tox 11.2µM
O=C(NCC1(c2ccccc2)CCCC1)C(=O)NCC1(c2ccccc2)CCCC1	none (no result: GALC G270D up, S16 F2sN tox, PMP22 txn prim, pS6 MEF inh)
O=C(NCC(c1ccco1)S(=O)(=O)c1cccs1)c1ccc(Cl)cc1 (stereo not drawn)	none
CCN(CC)c1cc(C)c2cc(NC(=O)/C=C/c3cc(OC)c(OC)c(OC)c3)ccc2n1	p53null 32C tox inconclusive, S16 F2sN tox inconclusive, p53null 39C tox 22µM, PMP22 txn prim inconclusive, pS6 MEF inh 18µM
CCOc1ccc(Nc2nc(Nc3ccc(OCC)cc3)nc(N3CCOCC3)n2)cc1	pS6 MEF inh 2.33µM
O=C(CSCc1cc(=O)c2ccccc2[nH]1)Nc1cccc(C(F)(F)F)c1	none
CCOc1ccc(OCC(=O)NCCS(=O)(=O)N2CCN(c3ccc(F)cc3)CC2)cc1	none
Clc1cccc(-n2ncc3c(N4CCCCC4)ncnc32)c1	p53null 32C tox 3.2µM, p53null 39C tox 13µM
COC(=O)CN1C(=O)C(O)(CC(=O)c2ccc(F)cc2)c2ccccc21 (stereo not drawn)	S16 F2sN tox inconclusive, pS6 MEF inh inconclusive
COc1ccc(OC)c(NC(=O)c2nnn(CC(=O)Nc3ccc(C(C)C)cc3)c2N)c1	p53null 39C tox inconclusive, pS6 MEF inh 16µM
COC(=O)c1c(SCC(=O)Nc2cccc(C(F)(F)F)c2)[nH]c2ccccc2c1=O	p53null 32C tox inconclusive, GALC G270D up inconclusive, S16 F2sN tox inconclusive, p53null 39C tox 3.16µM
Cn1cc(C(=O)O)c(=O)c2cc(S(=O)(=O)N3CCOCC3)ccc21	S16 F2sN tox 14µM, PMP22 txn prim inconclusive
Cc1nn(-c2ccc(N3CCCCC3)nn2)c(C)c1CCC(=O)Nc1cccc(F)c1	p53null 32C tox inconclusive, p53null 39C tox inconclusive (no result: GALC G270D up, S16 F2sN tox, PMP22 txn prim)
COC(=O)c1c(SCC(=O)Nc2cccc(Cl)c2C)[nH]c2ccccc2c1=O	p53null 39C tox 10µM
Cc1cc(N2CCN(C)CC2)nc2ccc(NC(=O)Nc3ccc(F)cc3)cc12	S16 F2sN tox inconclusive, PMP22 txn prim inconclusive
Cc1ccc(C)c(N2CCN(C(=O)c3ccc(Nc4nc5ccccc5n5nnnc45)cc3)CC2)c1	pS6 MEF inh inconclusive
COc1ccc(-c2noc(-c3cccc(OC)c3OC)n2)cc1	p53null 32C tox 13µM, p53null 39C tox 18µM
COc1ccc(C2CC(c3cccs3)n3nc(N)nc3N2)cc1 (stereo not drawn)	none (no result: GALC G270D up, S16 F2sN tox, PMP22 txn prim, pS6 MEF inh)
Cc1cccc(Nc2nc(Nc3cccc(C)c3)nc(N3CCOCC3)n2)c1	PMP22 txn prim inconclusive, pS6 MEF inh 1.17µM
COc1cccc(-c2noc(-c3cc4ccccc4oc3=O)n2)c1OC	none
CC(C)c1ccc(Nc2c(-c3ccccc3O)nc3cnccn23)cc1	p53null 39C tox 25µM, PMP22 txn prim inconclusive
Cc1cccn2c(=O)cc(CSc3nnc(NC(=O)C(C)C)s3)nc12	none
CC(C)(C)n1ncc2c(=O)n(CC(=O)c3ccccc3)cnc21	p53null 39C tox 13µM (no result: GALC G270D up, S16 F2sN tox, PMP22 txn prim, pS6 MEF inh)
Cc1ccc(N(CC(O)Cn2c3ccccc3c3ccccc32)S(=O)(=O)c2ccc(F)cc2)cc1 (stereo not drawn)	S16 F2sN tox inconclusive, p53null 39C tox 11µM, PMP22 txn prim inconclusive, pS6 MEF inh inconclusive
O=C(Nc1ccc(Br)cc1)C(Cc1ccccc1)NS(=O)(=O)c1cccc2nsnc12 (stereo not drawn)	none
Cc1ccccc1Cn1nnc2c(=O)[nH]c(C3CCCN(C(=O)c4ccc(C(C)(C)C)cc4)C3)nc21 (stereo not drawn)	p53null 39C tox inconclusive, PMP22 txn prim inconclusive
CC1CCN(S(=O)(=O)c2ccc3nc(Nc4ccc(C#N)cc4)ccc3c2)CC1	PMP22 txn prim inconclusive
Cc1cccc(OCc2ccc(-c3nc(C#N)c(NCCN(C)C)o3)o2)c1	S16 F2sN tox inconclusive, PMP22 txn prim inconclusive, pS6 MEF inh 5.2µM
Cc1ccc(-n2nc3c(=O)n(C(C)C(=O)O)nc(C)c3c2C)cc1 (stereo not drawn)	none
CNC(=O)C1CCN(Cc2cc3ccccc3n2Cc2ccccc2C)CC1	PMP22 txn prim inconclusive
O=[N+]([O-])c1ccc(NNC(=S)Nc2ccc(F)cc2)cc1	none (no result: GALC G270D up, S16 F2sN tox, PMP22 txn prim, pS6 MEF inh)
CC(C)c1ccc(C2=CC(c3cccc(Cl)c3)n3ncnc3N2)cc1 (stereo not drawn)	S16 F2sN tox inconclusive, PMP22 txn prim inconclusive
CC(NS(=O)(=O)c1ccc(CCC(=O)NCC2CCCO2)cc1)c1ccccc1 (stereo not drawn)	none (no result: GALC G270D up, S16 F2sN tox, PMP22 txn prim, pS6 MEF inh)
Cc1noc(/C=C/N(C)C)c1S(=O)(=O)N1CCCC(C(=O)Nc2ccc(F)cc2F)C1 (stereo not drawn)	pS6 MEF inh 18.5µM
COc1ccccc1N1CCN(C(=O)c2ccc(Nc3nc4ccccc4n4nnnc34)cc2)CC1	S16 F2sN tox 3.5µM, PMP22 txn prim inconclusive
Cc1ccccc1Nc1c(-c2cccnc2)nc2ccc(Cl)cn12	none
O=C(CSc1nc(-c2ccccc2)[nH]c1-c1ccccc1)Nc1ccc2c(c1)OCO2	S16 F2sN tox 35µM, p53null 39C tox inconclusive, PMP22 txn prim inconclusive, pS6 MEF inh inconclusive
CCCN1C(=O)C(O)(CC(=O)c2ccc(C(C)C)cc2)c2ccccc21 (stereo not drawn)	S16 F2sN tox inconclusive, pS6 MEF inh 13µM
COc1cc(-c2nc3cnccn3c2Nc2ccc(C(C)C)cc2)ccc1O	p53null 32C tox inconclusive, S16 F2sN tox inconclusive, p53null 39C tox 16µM, PMP22 txn prim inconclusive, pS6 MEF inh 15µM
CCCN(CCC)CC(O)Cn1cc(/C=C/C(=O)c2ccc(Br)cc2)c2ccccc21 (stereo not drawn)	GALC G270D up inconclusive, S16 F2sN tox inconclusive, PMP22 txn prim inconclusive

Screens deposited in PubChem by National Center for Advancing Translational Sciences (NCATS).
